Unmarked numbers belong to inactive results.
What was measured:
Experiment in all cases: log2 ratio of Biotin-Ahx-Ub-VS probe labelling (fragment/DMSO); higher = less target engagement (more negative = stronger competition), active = hit call of the paper (q ≤ 0.05, log2 ratio ≤ -1)
Details in all cases: compound concentration: 200 uM; treatment time: 3 h
[1] = molecular target: T1, OTUD6B (UniProt Q8N6M0)
T1 sequence (whole entry): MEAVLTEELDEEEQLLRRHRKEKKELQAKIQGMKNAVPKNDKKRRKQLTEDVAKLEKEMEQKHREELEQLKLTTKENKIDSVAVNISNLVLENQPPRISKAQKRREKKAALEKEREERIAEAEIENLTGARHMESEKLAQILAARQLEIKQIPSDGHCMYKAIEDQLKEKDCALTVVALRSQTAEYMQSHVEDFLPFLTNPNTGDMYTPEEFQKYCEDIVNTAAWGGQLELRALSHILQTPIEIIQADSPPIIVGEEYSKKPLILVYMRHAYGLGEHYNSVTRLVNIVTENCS
Outline: (§1)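 Fragment (200 µM) or vehicle was incubated for 3 h with triplicate HEK293T lysate samples of 495 µg, which were then treated with Biotin-Ahx-Ub-VS at 0.5 µM final for 1 h. Labelled DUBs were enriched on NeutrAvidin, digested with LysC and trypsin, and analysed by diaPASEF LC-MS/MS. Values are average log2 fragment/vehicle ratios from an unpaired t-test on global-median-normalised Spectronaut label-free quantities, using proteins with ≥2 unique peptides.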

[2] = molecular target: T2, OTUD7B (UniProt Q6GQQ9)
T2 sequence (whole entry): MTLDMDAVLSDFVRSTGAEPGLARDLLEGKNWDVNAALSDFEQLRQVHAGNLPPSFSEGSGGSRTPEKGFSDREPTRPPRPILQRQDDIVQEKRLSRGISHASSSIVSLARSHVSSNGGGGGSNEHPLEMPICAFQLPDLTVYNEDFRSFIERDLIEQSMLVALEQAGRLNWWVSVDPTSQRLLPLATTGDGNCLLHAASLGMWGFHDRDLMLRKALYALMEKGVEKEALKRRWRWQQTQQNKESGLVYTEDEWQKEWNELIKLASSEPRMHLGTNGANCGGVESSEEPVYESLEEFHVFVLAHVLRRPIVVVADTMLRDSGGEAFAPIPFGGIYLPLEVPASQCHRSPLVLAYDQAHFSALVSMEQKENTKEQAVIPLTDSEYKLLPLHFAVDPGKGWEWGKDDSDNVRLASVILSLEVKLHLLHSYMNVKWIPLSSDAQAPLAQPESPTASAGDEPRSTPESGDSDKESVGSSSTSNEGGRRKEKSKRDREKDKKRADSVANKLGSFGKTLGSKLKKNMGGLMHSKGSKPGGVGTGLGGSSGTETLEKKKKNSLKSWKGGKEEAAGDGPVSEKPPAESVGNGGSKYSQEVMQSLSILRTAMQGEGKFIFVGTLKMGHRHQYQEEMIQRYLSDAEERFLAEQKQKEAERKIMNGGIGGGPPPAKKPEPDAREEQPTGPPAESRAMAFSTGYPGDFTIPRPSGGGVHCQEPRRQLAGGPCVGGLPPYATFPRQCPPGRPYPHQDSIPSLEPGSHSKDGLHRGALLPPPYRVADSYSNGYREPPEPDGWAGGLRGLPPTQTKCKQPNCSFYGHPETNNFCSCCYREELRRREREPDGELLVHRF
Outline: as §1

[3] = molecular target: PRPF8 (UniProt Q6P2Q9)
Outline: as §1

[4] = molecular target: T3, PSMD7 (UniProt P51665)
T3 sequence (whole entry): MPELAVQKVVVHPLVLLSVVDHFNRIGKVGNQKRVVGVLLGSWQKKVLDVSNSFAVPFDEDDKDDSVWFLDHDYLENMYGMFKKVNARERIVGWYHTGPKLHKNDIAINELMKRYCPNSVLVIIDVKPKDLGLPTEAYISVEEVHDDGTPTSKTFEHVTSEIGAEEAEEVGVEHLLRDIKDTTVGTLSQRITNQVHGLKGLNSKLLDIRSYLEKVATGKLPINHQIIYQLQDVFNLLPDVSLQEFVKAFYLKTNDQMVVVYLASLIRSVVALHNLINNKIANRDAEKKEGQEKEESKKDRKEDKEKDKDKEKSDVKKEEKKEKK
Outline: as §1

[5] = molecular target: UCHL1 (UniProt P09936)
Outline: as §1

[6] = molecular target: T4, UCHL3 (UniProt P15374)
T4 sequence (whole entry): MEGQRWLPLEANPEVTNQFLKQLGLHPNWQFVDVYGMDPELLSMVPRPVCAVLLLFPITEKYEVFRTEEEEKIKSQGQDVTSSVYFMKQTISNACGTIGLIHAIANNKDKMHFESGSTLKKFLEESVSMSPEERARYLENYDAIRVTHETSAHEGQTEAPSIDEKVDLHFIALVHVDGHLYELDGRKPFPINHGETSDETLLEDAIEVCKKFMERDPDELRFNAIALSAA
Outline: as §1

[7] = molecular target: T5, UCHL5 (UniProt Q9Y5K5)
T5 sequence (whole entry): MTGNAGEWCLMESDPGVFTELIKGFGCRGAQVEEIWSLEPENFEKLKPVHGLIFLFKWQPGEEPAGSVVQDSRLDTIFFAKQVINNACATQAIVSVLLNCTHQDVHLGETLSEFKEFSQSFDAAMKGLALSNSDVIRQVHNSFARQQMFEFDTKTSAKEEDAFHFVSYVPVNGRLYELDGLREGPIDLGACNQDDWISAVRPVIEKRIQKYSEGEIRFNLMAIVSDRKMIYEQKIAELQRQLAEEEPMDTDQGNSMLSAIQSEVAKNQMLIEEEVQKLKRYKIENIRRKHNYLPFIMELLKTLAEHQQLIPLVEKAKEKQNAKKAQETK
Outline: as §1

[8] = molecular target: USP10 (UniProt Q14694)
Outline: as §1

[9] = molecular target: T6, USP15 (UniProt Q9Y4E8)
T6 sequence (whole entry): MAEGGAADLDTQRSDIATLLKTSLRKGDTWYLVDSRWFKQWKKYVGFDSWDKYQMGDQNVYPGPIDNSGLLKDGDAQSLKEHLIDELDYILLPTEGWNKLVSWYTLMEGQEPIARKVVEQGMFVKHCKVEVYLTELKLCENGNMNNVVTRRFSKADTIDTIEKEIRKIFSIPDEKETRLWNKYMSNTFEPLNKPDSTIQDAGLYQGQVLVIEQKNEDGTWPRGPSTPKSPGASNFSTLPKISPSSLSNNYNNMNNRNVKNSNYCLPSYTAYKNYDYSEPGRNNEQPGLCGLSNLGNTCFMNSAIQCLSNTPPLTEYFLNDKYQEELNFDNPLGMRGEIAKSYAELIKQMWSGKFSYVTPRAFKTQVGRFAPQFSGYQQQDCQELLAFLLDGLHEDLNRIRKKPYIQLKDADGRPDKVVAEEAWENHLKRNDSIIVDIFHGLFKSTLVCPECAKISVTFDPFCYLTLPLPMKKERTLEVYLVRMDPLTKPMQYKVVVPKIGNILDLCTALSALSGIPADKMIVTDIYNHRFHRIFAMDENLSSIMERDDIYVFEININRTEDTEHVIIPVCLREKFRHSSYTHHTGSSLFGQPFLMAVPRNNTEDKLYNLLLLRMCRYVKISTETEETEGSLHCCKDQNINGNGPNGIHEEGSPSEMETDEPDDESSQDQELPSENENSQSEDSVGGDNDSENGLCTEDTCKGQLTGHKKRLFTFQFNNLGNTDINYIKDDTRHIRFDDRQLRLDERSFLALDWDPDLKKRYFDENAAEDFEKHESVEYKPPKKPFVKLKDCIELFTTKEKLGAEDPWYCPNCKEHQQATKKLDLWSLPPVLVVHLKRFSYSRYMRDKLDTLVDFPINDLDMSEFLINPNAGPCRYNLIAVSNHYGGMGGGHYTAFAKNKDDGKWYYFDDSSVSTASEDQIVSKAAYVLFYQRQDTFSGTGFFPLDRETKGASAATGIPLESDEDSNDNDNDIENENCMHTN
Outline: as §1

[10] = molecular target: USP16 (UniProt Q9Y5T5)
Outline: as §1

USP16, sequence (Q9Y5T5 whole entry, looked up): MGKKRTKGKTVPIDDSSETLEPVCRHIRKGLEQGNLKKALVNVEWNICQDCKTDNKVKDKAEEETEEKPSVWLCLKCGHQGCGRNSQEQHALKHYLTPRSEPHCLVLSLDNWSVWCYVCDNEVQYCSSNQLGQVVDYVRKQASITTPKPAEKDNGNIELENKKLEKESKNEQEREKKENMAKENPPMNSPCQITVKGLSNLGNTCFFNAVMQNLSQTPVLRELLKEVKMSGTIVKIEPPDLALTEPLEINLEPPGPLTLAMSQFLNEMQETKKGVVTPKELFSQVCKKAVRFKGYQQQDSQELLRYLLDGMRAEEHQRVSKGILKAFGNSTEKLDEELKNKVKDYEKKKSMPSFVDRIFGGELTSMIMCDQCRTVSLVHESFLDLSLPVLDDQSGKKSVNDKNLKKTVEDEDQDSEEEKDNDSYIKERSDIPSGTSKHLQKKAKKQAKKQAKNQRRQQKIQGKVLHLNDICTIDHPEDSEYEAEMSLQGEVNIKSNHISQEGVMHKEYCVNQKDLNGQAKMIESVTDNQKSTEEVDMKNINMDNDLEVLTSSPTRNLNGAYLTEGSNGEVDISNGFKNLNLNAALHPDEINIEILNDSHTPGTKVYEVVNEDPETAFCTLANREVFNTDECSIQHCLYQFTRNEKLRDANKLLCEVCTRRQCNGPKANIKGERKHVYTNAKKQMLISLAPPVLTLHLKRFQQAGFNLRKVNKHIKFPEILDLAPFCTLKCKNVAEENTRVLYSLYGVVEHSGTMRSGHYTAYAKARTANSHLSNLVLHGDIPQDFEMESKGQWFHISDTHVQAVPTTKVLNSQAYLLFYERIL
UCHL1, sequence (P09936 whole entry, looked up): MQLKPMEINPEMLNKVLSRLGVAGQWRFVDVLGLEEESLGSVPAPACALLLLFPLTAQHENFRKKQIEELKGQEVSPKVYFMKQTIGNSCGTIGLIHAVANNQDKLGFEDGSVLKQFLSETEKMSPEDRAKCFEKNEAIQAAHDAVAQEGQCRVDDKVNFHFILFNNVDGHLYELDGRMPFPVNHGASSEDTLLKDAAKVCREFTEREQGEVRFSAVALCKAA
USP10, sequence (Q14694 whole entry): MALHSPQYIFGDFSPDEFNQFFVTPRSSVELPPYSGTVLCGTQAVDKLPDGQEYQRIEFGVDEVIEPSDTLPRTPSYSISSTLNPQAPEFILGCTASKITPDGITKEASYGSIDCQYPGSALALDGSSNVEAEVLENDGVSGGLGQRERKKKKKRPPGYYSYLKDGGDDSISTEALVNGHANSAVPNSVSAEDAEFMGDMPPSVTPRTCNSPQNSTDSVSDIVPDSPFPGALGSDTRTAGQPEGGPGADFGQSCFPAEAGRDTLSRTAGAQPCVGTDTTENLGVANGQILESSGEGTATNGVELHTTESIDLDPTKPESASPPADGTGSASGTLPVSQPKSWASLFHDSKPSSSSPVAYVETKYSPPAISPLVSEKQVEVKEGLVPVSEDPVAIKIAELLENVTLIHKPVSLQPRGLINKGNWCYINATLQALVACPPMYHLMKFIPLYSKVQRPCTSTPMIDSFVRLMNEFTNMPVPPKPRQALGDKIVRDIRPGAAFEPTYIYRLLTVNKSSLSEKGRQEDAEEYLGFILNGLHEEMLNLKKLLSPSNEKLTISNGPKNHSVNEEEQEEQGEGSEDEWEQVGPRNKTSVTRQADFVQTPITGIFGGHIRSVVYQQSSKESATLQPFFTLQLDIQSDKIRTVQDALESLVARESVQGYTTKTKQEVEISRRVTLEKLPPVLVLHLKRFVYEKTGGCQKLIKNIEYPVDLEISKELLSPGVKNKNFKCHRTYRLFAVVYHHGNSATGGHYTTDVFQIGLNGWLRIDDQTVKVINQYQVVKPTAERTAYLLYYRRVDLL

## Cc1noc(N2CCN(C(=O)CCl)CC2)n1.Cl
[1]
  log2 ratio of Biotin-Ahx-Ub-VS probe labelling: -0.229
[2]
  log2 ratio of Biotin-Ahx-Ub-VS probe labelling: -0.413
[3]
  log2 ratio of Biotin-Ahx-Ub-VS probe labelling: -0.079
[4]
  log2 ratio of Biotin-Ahx-Ub-VS probe labelling: 0.128
[5]
  log2 ratio of Biotin-Ahx-Ub-VS probe labelling: -1.52 (active)
[6]
  log2 ratio of Biotin-Ahx-Ub-VS probe labelling: 0.0214
[7]
  log2 ratio of Biotin-Ahx-Ub-VS probe labelling: -0.188
[8]
  log2 ratio of Biotin-Ahx-Ub-VS probe labelling: -0.076
[9]
  log2 ratio of Biotin-Ahx-Ub-VS probe labelling: -0.285
[10]
  log2 ratio of Biotin-Ahx-Ub-VS probe labelling: 0.132
